Activity calls are given as the source filed them. How the source made its calls: active means hit-call score of the fitted dose curve at least 0.9, where 1 is the maximum; inactive means score below 0.9.
What follows are compounds tested against human ZAP70 Tyrosine Kinase, ZAP70 (gene 7535) (UniProt P43403) (assay: ERF_FR_ENZ_hZAP70: Eurofins (ERF) Enzymatic Radiometric [Km ATP] KinaseProfiler LeadHunter Assay for human ZAP70 Tyrosine Kinase).
Protocol: ERF_FR_ENZ_hZAP70 is a biochemical, single-readout assay that uses extracted gene-proteins in a cell-free assay. Measurements were taken 0.25 hour after chemical dosing in a 96-well plate. See ZAP70 Human TK Kinase Enzymatic HTRF Assay [Km ATP], Cerep.ERF_FR_ENZ_hZAP70 is an assay component calculated from the ERF_FR_ENZ_hZAP70 assay. It is designed to measure enzyme activity using a type of enzyme reporter as detected by fluorescence intensity with HTRF technology.Data from the assay component ERF_FR_ENZ_hZAP70 was analyzed at the assay endpoint, ERF_FR_ENZ_hZAP70, in the positive analysis fitting direction relative to DMSO as the negative control and baseline of activity. Using a type of enzyme reporter, loss-of-signal activity can be used to understand changes in enzymatic activity as they relate to gene ZAP70. To generalize the intended target to other relatable targets, this assay endpoint is annotated to the kinase intended target family, where the subfamily is protein tyrosine kinase.
ZAP-70 (h) is incubated with 50 mM Tris pH 7.5, 0.1 mM EGTA, 0.1 mM Na3VO4, 0.1% […], 0.1 mg/mL poly(Glu, Tyr) 4:1, 10 mM MnCl2, 10 mM MgAcetate and [gamma-33P]-ATP (specific activity and concentration as required). The reaction is initiated by the addition of the Mg/ATP mix. […]

Sequence of human ZAP70 Tyrosine Kinase, ZAP70 (gene 7535) (P43403 whole entry, looked up): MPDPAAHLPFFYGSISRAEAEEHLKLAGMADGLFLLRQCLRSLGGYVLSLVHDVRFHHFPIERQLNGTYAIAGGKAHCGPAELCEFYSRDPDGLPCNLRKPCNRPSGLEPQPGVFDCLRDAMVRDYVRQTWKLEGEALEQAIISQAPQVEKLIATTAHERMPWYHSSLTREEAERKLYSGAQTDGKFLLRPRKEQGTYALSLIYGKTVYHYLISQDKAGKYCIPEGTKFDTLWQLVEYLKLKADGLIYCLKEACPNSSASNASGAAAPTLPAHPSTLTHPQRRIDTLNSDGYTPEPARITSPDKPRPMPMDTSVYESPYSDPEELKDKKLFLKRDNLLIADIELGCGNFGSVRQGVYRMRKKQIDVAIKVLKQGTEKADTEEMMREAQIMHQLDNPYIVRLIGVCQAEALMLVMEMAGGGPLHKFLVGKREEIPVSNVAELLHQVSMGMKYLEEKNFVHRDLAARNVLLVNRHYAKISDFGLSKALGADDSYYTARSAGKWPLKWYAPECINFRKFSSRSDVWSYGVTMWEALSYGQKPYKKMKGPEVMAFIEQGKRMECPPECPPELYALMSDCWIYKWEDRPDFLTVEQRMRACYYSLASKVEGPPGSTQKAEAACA

Question: Which outcome does the source give for `O=C(/C=C/c1ccc(O)cc1)CC(=O)/C=C/c1ccc(O)cc1` here?
Answer: Its outcome is “inactive”.

Source: PubChem BioAssay AID2284139 (EPA ToxCast)
